# From the supplement of paper PMC12067093, “Discovery and optimisation of a covalent ligand for TRIM25 and its application to targeted protein ubiquitination” (Chemical Science, 2025)
# Targets with the largest changes are over-represented here; the source holds about 21,000 in all.
# Compound: Cc1cc(ccc1-c1ccccc1)C(=O)N1CCCN(CC1)C(=O)CCl [compound 10]
# Assay: probe-labelled cysteine peptide fold change vs DMSO (competition) (log2 fold change); higher = less target engagement (more negative = stronger competition)
# Settings: 50 µM; THP-1; incubation time: 4 h
# 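Note: competitive profiling in live THP-1 cells: cysteine peptides tagged with an iodoacetamide desthiobiotin (IA-DTB) probe, intensity after compound treatment relative to DMSO-treated cells.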
# Sequence of UniProt Q96E09 (Q96E09 whole entry): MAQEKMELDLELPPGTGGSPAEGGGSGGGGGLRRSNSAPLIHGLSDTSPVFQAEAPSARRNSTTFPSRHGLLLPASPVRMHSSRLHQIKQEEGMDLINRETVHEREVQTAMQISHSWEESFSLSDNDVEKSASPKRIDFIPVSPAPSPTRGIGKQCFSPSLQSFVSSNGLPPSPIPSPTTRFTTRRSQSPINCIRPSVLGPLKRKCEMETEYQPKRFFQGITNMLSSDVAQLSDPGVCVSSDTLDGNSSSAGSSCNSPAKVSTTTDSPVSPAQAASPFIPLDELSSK
# Sequence of UniProt Q9NVI1 (Q9NVI1 whole entry, looked up): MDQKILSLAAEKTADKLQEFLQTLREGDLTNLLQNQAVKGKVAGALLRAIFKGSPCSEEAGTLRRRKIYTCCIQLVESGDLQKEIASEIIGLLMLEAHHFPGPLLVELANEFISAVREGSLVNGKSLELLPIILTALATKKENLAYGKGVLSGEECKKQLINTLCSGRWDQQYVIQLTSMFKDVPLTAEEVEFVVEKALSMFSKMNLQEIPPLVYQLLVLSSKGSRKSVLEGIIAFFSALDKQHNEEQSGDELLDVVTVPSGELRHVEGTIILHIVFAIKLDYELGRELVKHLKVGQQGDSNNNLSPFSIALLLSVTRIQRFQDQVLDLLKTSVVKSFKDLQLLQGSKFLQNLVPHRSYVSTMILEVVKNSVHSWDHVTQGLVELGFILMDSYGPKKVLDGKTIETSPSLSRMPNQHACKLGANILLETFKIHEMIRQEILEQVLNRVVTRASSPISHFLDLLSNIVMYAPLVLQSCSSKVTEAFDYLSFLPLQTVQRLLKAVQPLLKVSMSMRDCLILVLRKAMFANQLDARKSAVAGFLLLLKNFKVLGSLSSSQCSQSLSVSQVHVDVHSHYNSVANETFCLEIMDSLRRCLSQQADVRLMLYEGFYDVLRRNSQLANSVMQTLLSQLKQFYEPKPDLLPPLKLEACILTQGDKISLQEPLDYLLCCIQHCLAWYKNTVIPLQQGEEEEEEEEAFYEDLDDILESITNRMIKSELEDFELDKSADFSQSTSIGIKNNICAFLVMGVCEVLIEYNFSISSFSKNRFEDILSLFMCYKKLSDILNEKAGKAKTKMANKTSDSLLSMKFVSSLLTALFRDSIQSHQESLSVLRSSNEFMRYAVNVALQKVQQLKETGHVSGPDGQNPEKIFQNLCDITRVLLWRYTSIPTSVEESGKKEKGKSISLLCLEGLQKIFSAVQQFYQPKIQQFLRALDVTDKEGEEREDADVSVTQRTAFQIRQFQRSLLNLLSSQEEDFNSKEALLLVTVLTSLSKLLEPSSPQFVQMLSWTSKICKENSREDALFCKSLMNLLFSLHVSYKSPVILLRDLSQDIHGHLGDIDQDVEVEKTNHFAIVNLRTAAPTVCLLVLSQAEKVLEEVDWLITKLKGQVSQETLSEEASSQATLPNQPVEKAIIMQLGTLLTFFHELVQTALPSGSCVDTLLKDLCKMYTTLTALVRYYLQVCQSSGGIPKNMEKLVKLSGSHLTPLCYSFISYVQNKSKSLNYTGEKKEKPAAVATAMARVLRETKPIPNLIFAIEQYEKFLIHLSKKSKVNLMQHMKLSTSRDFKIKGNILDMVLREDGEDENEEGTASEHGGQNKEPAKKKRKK
# Sequence of UniProt Q96EB1 (Q96EB1 whole entry, looked up): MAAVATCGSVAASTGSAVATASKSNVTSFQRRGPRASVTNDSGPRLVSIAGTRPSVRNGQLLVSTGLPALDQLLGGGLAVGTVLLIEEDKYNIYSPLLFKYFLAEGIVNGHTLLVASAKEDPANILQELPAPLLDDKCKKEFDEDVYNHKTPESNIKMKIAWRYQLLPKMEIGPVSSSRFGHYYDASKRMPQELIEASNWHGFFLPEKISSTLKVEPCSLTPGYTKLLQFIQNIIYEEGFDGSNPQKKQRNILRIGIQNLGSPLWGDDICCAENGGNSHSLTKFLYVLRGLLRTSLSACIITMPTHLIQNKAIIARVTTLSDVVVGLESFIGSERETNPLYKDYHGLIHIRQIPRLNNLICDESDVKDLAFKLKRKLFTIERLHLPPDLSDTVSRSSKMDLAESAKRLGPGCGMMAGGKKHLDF
# Sequence of UniProt Q6P2E9 (Q6P2E9 whole entry, looked up): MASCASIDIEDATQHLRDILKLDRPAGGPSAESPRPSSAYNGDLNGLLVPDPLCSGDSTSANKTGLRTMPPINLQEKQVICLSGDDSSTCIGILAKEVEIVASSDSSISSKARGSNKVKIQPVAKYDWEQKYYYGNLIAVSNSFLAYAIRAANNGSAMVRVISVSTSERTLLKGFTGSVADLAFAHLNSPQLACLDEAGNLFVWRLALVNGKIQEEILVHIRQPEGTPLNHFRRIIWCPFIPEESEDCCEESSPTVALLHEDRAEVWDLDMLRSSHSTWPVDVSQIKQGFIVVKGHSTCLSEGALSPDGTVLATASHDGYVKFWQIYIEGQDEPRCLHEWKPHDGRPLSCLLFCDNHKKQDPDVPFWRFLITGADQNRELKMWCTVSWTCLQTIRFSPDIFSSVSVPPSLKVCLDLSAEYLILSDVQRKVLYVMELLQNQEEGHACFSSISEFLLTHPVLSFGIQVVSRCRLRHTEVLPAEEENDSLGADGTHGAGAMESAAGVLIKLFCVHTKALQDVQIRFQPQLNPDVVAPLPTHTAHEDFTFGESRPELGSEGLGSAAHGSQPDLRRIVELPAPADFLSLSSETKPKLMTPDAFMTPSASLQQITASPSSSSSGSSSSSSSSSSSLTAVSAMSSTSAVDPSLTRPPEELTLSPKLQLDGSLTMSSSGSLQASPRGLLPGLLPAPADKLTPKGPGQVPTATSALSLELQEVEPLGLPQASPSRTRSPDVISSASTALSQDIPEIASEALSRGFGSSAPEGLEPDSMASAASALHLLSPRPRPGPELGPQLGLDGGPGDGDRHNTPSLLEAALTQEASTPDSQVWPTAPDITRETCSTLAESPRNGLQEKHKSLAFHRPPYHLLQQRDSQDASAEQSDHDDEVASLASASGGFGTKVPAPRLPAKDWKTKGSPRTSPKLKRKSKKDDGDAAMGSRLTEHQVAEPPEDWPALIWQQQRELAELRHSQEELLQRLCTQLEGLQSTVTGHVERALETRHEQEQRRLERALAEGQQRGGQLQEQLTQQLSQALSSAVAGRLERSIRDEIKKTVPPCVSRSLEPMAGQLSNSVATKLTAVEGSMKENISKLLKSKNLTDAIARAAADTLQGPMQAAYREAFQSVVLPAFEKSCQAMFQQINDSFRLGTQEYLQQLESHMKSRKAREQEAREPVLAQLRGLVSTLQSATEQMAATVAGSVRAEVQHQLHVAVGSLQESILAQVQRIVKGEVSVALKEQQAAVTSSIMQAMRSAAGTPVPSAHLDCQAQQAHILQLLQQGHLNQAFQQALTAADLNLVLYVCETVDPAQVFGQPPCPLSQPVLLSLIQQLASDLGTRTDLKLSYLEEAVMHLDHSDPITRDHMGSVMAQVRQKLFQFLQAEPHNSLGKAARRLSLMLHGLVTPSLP
# Sequence of UniProt P10109 (P10109 whole entry, looked up): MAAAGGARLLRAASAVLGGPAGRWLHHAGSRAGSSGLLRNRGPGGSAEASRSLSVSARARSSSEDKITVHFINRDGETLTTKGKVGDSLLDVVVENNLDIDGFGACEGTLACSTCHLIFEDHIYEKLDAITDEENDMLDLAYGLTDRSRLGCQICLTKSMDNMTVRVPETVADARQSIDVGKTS
# Sequence of UniProt P42566 (P42566 whole entry, looked up): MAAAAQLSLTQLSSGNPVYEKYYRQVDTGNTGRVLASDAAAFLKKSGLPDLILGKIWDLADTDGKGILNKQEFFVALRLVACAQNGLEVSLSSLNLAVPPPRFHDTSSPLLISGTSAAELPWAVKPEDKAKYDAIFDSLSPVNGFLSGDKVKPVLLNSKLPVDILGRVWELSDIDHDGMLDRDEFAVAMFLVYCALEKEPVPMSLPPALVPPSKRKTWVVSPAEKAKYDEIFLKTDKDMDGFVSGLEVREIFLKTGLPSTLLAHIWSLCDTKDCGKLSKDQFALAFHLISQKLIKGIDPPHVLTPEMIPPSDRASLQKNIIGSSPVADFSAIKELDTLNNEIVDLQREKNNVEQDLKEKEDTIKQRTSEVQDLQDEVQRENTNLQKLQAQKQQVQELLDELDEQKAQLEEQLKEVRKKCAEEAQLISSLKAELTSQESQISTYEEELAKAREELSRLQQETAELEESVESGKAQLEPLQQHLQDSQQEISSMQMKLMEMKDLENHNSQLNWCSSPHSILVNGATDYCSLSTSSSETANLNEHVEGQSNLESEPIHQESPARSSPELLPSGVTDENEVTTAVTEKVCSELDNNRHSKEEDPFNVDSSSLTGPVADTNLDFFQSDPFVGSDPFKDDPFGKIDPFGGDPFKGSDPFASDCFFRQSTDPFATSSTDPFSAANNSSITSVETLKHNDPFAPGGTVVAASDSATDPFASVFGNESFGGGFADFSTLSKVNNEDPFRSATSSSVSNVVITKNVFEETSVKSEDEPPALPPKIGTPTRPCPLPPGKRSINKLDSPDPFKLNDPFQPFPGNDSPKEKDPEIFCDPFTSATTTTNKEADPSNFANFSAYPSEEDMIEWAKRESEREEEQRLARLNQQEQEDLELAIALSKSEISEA
# Sequence of UniProt P33316 (P33316 whole entry, looked up): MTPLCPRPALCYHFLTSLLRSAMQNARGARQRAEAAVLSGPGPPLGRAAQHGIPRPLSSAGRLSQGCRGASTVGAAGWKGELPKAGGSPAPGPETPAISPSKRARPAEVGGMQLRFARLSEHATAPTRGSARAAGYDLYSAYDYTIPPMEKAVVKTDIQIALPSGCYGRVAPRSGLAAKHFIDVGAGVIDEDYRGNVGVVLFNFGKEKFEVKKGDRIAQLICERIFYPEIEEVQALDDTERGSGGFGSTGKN
# Sequence of UniProt Q5RKV6 (Q5RKV6 whole entry, looked up): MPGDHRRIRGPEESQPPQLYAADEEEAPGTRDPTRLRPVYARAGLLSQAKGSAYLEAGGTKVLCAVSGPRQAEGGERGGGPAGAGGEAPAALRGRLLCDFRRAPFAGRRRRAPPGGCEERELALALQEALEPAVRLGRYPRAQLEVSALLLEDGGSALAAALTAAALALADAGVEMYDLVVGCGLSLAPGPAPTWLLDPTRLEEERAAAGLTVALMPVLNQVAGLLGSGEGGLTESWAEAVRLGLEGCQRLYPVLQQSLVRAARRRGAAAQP
row,Target,probe-labelled cysteine peptide fold change
1,ENG_P17813_549_TGTLSCTVALRPK (UniProt P17813),-0.0378
2,EFTUD2_Q15029_144+148_TCFVDCLIEQTHPEIR (UniProt Q15029),-0.0405
3,FBXO30_Q8TB52_90_VAEHLEMCPASVVCCTMEWNR (UniProt Q8TB52),-0.0583
4,FAM122A_Q96E09_193_SQSPINCIRPSVLGPLK (UniProt Q96E09),-0.161
5,EDC4_Q6P2E9_976_LCTQLEGLQSTVTGHVER (UniProt Q6P2E9),0.299
6,DYNC1H1_Q14204_2712_IQFVGACNPPTDPGRKPLSHR (UniProt Q14204),0.27
7,FANCI_Q9NVI1_650_LEACILTQGDK (UniProt Q9NVI1),-0.113
8,EPS15_P42566_782_IGTPTRPCPLPPGKR (UniProt P42566),-1.1
9,FBXO22_Q8NEZ5_7_MEPVGCCGECR (UniProt Q8NEZ5),1.31
10,DUT_P33316-2_3_PCSEETPAISPSK (UniProt P33316),-0.042
11,EEF1A1_P68104_234_DGNASGTTLLEALDCILPPTRPTDKPLRLPLQDVYK (UniProt P68104),-0.435
12,ELP4_Q96EB1_361_LNNLICDESDVK (UniProt Q96EB1),0.12
13,FCHSD2_O94868_200_SECNSK (UniProt O94868),-0.158
14,EIF3CL_B5ME19_572_TCAILCHIYHHALHSR<|>EIF3C_Q99613_571_TCAILCHIYHHALHSR (UniProt Q99613+B5ME19),-0.279
15,DSTN_P60981_163_LGGSLIVAFEGCPV (UniProt P60981),-0.173
16,EXOSC6_Q5RKV6_248_LGLEGCQR (UniProt Q5RKV6),0.0231
17,EXOSC2_Q13868_259_MMLYDTSILYCYEASLPHQIK (UniProt Q13868),0.254
18,FDX1_P10109_152+155_LGCQICLTK (UniProt P10109),-0.896
19,FAM208A_Q9UK61_149_ACLVHNELLEK (UniProt Q9UK61),-1.18
20,EEF1B2_P24534_191_LQIQCVVEDDK<|>EEF1D_P29692_247_LQIQCVVEDDK (UniProt P29692+P24534),0.387
21,FAM98C_Q17RN3_340_REDGGPQCWGR (UniProt Q17RN3),-1.05
